Assay results as given in PubChem BioAssay AID1259343 (VanderVen Lab, College of Veterinary Medicine, Cornell …, 2017).
The campaign covered roughly 6,200 compounds. About 2,900 (47%) were called active. The set was probably picked from earlier hits. Some of the results follow. A number with no mark means an inactive call. Rule as the data show it: active = inhibition above about 50%; inactive = the rest.

Assay: Mycobacterium tuberculosis growth inhibition, primary screen (AID 1259343)
Conditions: inhibition: at 10 µM, hits give high values; outcome: 10 uM

Row | Compound | inhibition
1 | CC1=C(C)C(=O)C(CCCCC#CCCCC#CCO)=C(C)C1=O | 84.5% (active)
2 | COc1ccc(F)cc1Oc1ccc2c(C3CC3)noc2n1 | 30%
3 | CC(C)=CCCC(C)CCNCCc1ccco1 (stereo unspecified) | -15%
4 | O=C(Cc1cc(-c2cc3ccccc3o2)on1)NCCC1=CCCCC1 | 32.4%
5 | Cc1ccc(NCc2ccc(C(=O)NCC3(CO)CCC3)cc2)cc1 | 43.9%
6 | COc1ccc(CN2N=NC3C(=O)N(c4ccc(OC)c(Cl)c4)C(=O)C32)cc1 (stereo unspecified) | 83.8% (active)
7 | Cc1cccc(N2CCN(c3ccc4nnc(C5CC5)n4n3)CC2)c1C | 85.7% (active)
8 | CC(NC(=O)c1cnsn1)c1cccc(Cl)c1 (stereo unspecified) | 42.3%
9 | CONC(=O)c1oc2c(ccc3ccccc32)c1C | 21.5%
10 | OC(C#Cc1ccccc1)C#CC(O)(c1ccccc1)c1ccccc1 (stereo unspecified) | -2.57%
11 | CC(C)=CCN1N=C(c2ccccc2)C(O)O1 (stereo unspecified) | 86% (active)
12 | Cc1ccc(-c2cc(C(F)(F)C(F)F)[nH]n2)cc1 | 86.5% (active)
13 | Cc1ccc(Sc2ccc(NC(=O)Cn3cnnn3)cc2)cc1C | 4.65%
14 | O=c1oc(-c2ccc([N+](=O)[O-])cc2Cl)nc2cc(Cl)ccc12 | 28.8%
15 | CCCNC(=O)c1ccc(Oc2ccc(F)cc2)cc1 | 90.3% (active)
16 | CCCCCCCCCCCCC[N+](C)(C)Cc1ccccc1 | 70.2% (active)
17 | CC1CCN(CC(=O)Nc2ccc([N+](=O)[O-])cc2)CC1 | 8.26%
18 | CCCCS(=O)(=O)NCCOc1ccc(C)cc1 | 75% (active)
19 | Fc1ccc(Oc2cc(N3CCc4ccccc4C3)ncn2)cc1F | 34.6%
20 | O=[N+]([O-])c1cc(S(=O)(=O)C(F)(F)F)ccc1N1CCN(c2ccccc2F)CC1 | 24.3%
21 | Cc1nc(C2(NC(=O)c3ccc4c(c3)OCCCO4)CCCCC2)no1 | 5.32%

Row | Compound | inhibition
22 | CC(NC(=O)c1ccc(-c2cccc(Cl)c2)s1)C(C)(C)C (stereo unspecified) | 50% (active)
23 | CCCCCCCCNC(C)C(O)c1ccc(SC(C)C)cc1 (stereo unspecified) | 3.63%
24 | N#Cc1c(Cl)nsc1NCCC1CC2CCC1C2 (stereo unspecified) | 96.1% (active)
25 | Cc1c(C2CCN(CCc3ccccc3)CC2)noc1-c1ccc(Cl)cc1 | 88.1% (active)
26 | CN(Cc1ccc(Cl)cc1)c1ccc2c(C3CC3)noc2n1 | 41.3%
27 | O=C(Nc1cccc(-c2cccc(Cl)c2)c1)C1CCN(C(=O)CCn2cnnn2)CC1 | 90.2% (active)
28 | COc1ccc(Cl)cc1C(=O)Nc1cc(C2CC2)nn1-c1nc(C)cc(=O)[nH]1 | 99.9% (active)
29 | Nc1nc(Cl)cc(N2CCN(Cc3ccc4c(c3)OCCO4)CC2)n1 | 6.34%
30 | Cc1ccc(OCCN(C)C(=O)CCc2nnc(CCc3c[nH]c4ccccc34)o2)cc1 | 44.4%
31 | NC(N)=NN=Cc1ccc(-c2ccccc2)cc1 | 38.6%
32 | CCCCNC(=S)NN=Cc1ccc(C)s1 | 71% (active)
33 | COc1ccc(CCC(=O)NNc2cccc(Cl)c2)cc1Br | 98.9% (active)
34 | COc1ccc(/C=N\NC(=O)c2ccncc2)c(C(=O)O)c1OC | 42.2%
35 | O=S(=O)(NCCc1cccc(Cl)c1)N1CCCCCC1 | 21.7%
36 | CN(CC1COc2ccccc2O1)C(=O)NCCc1ccsc1 (stereo unspecified) | -41.3%
37 | C=CCN(C)C(=O)c1coc(COc2ccc3ccc(OC)cc3c2)n1 | 65.1% (active)
38 | O=C(O)c1ccc(OS(=O)(=O)c2ccc(Cl)c(Cl)c2)cc1 | 35.4%
39 | CC(=O)CSc1nc2sc(C)c(C)c2c(=O)n1C1CCCCC1 | 12%
40 | C(=NNc1ccccc1)c1c[nH]c2ccccc12 | 52% (active)
41 | c1cn(-c2ccc(Oc3ccc4c(C5CC5)noc4n3)cc2)cn1 | 33.5%
42 | O=C(Nc1nc2c(s1)CCN(Cc1ccccc1)C2)c1cccc(F)c1 | 21.5%

Row | Compound | inhibition
43 | Nc1scc(-c2ccc(Oc3ccccc3)cc2)[n+]1CCCS(=O)(=O)[O-] | 68.1% (active)
44 | COc1ccc(Br)c(Cn2c(C)c(C(=O)NCc3ccccc3C(F)(F)F)sc2=O)c1 | 58.8% (active)
45 | CCCCc1ccc(NC(=O)CSc2nc3nc(C)cc(C)n3n2)cc1 | -36.7%
46 | FC(F)Sc1ccc(NC(=S)NN2CCCCC2)cc1 | 28.6%
47 | COc1cccc(-c2cc(CC(=O)N3c4ccccc4CC3C)no2)c1 (stereo unspecified) | 38.3%
48 | O=C(C=Cc1ccc(F)cc1)NCc1ccco1 | 29.9%
49 | Cc1cc(=O)[nH]c(-n2nc(C)cc2NC(=O)C(C)Oc2ccccc2)n1 (stereo unspecified) | 99.8% (active)
50 | O=c1[nH]cc(F)c(=O)[nH]1 | 67.9% (active)
51 | O=c1c2cc(O)ccc2oc2ccc(O)cc12 | 87.5% (active)
52 | O=c1c(Oc2ccc(F)cc2)coc2cc(O)ccc12 | 103% (active)
53 | Oc1cccc(OCc2cccc(C(F)(F)F)c2)c1 | 89.2% (active)
54 | CCN1C(=O)SC(Nc2ccc(OC)cc2)C1=O (stereo unspecified) | 78.9% (active)
55 | COc1cc(NC(=O)CNCCN2CCOC2=O)ccc1Cl | 55.3% (active)
56 | CC(C)c1nc(CCNC(=O)C2CC2c2cccc(O)c2)cs1 (stereo unspecified) | 39.2%
57 | CC(C)(C)C1CCc2sc(C(=O)O)cc2C1 (stereo unspecified) | -46.9%
58 | CCOCCC1(C(=O)Nc2ccc(CC)cc2)CCC1 | 75.8% (active)
59 | Fc1ccc(-c2cnn3c(NCc4cccc(Cl)c4)ccnc23)cc1Cl | 57.7% (active)
60 | CC(Nc1ccc(OCC(F)(F)F)cc1)C(=O)Nc1ccc(Cl)cn1 (stereo unspecified) | 97% (active)
61 | Cc1cc(=O)[nH]c(-n2nc(C3CC3)cc2NC(=O)c2ccco2)n1 | -24.5%
